Screening results from PubChem BioAssay.
IL-1B inflam inh: inhibitors of inflammasome signaling (IL-1 beta secretion); THP-1 LPS/ATP IL-1B secretion, AlphaLISA, 16 h; hits give low values; activity change, % at 57.5 µM; actives 4.7% (n = 360,000); in the data active = activity change below about -50%; inconclusive = mostly about -30% to -49%
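Secreted IL-1B measured by AlphaLISA bead assay after 16 h compound exposure of THP-1 cells; compounds (final up to 57.5 uM) added 1 h before LPS (250 ng/mL) and ATP (1.25 mM) stimulation; lower signal means less secretion.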
DT40 TDP1 no CPT: qHTS for Inhibitors of human tyrosyl-DNA phosphodiesterase 1 (TDP1): qHTS in cells in absence of CPT; DT40 Tdp1-/- hTDP1 cells, no CPT, ATP luminescence, 48 h; Potency, µM (doses to about 46.2 µM), most hits filed as inhibitors; actives 15% (n = 420,000); also: nearly all actives have a fitted effect of over 55% in size
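A cellular qHTS used chicken DT40 cells lacking endogenous Tdp1 but carrying stably transfected human TDP1. Compounds were applied without camptothecin, and cell growth kinetics were judged by ATP-dependent luminescence after ≥48 hr.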
DT40 TDP1 CPT: DT40-hTDP1 cell growth loss with CPT; actives 12% (n = 420,000); Potency, µM (doses to about 46.2 µM), actives largely listed as inhibitors; chicken DT40 Tdp1-/-;hTDP1 cells + 20 nM CPT, ATP luminescence, 48 h; also: nearly all actives have a fitted effect of over 55% in size
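Chicken DT40 Tdp1-/- cells stably complemented with human TDP1 were seeded at 400 cells/well in medium containing 20 nM camptothecin, exposed to pin-transferred compounds, and grown at 37 °C for at least 48 hr. Viability was read as ATP luminescence.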
HT1080 IDH1KD tx: HT-1080 IDH1 knockdown cell toxicity (counter line) | HT-1080 IDH1 knockdown viability, ATP luminescence, 48 h | Potency, µM (highest dose often 46.1 µM), most hits filed as cytotoxic | actives 2% (n = 360,000)
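Using the IDH1-knockdown HT-1080 line run in the same batch and compound series as the NT line, viability after 48 h at 37 °C was determined by CellTiter-Glo luminescence and expressed as % activity.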
HT1080NT lethal: kills 2HG-producing HT-1080-NT fibrosarcoma cells; AID 686970; HT-1080-NT fibrosarcoma viability, CellTiter-Glo ATP luminescence, 48 h; actives 1.6% (n = 360,000); Potency, µM (highest dose often 46.1 µM), actives largely listed as cytotoxic;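 also: NT is the 2HG producing partner of a matched IDH1 knockdown line; nearly all actives have a fitted effect of over 55% in size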
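A 48-hour cytotoxicity screen used HT-1080-NT cells plated 2 hours before compound delivery. ATP-based CellTiter-Glo luminescence measured viability, normalized to DMSO and no-cell controls.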
A number is an active result; 0 = inactive; ? = inconclusive; - = no result shown; ! = not confirmed by another sample; [ ] = dose if it differs, or a comment. In the library only some 19% were active in any assay of this set; here they are far more common. Unless noted, calls follow the shape of the dose curve; as a rule, active = well fitted curve in the direction sought with a large enough effect; inconclusive = small, poorly fitted or top-dose-only effect, or another doubt; inactive = no such curve, though single readings can be large; an effect the other way counts as inactive or inconclusive.

SMILES	IL-1B inflam inh	DT40 TDP1 no CPT	DT40 TDP1 CPT	HT1080 IDH1KD tx	HT1080NT lethal
CNC(=O)N(O)C1N(/N=C/c2ccccc2OC)C(=S)SC1(C)C (configuration not stated)	0	0	0	0	0
COc1ccc(C(=O)C=Cc2ccc3c(c2)OCO3)cc1OC	0	?	0	0	0
Cc1nc2ccc(NC(=O)c3cncc(Br)c3)cc2s1	?	?	?	0	0
C=C[C@@H]1c2cc(C)ccc2N(S(=O)(=O)c2ccc(C)cc2)[C@H](c2ccc(OC(C)=O)cc2)C1(C#N)C#N	0	5.8µM	4.6µM	6.5µM	7.3µM
CCOC(=O)N1CCN(C(=O)c2cc3c(=O)[nH]c4ccccc4c3s2)CC1	0	16µM	?	0	0
Cc1ccc(NC(=O)c2cccs2)cc1S(=O)(=O)Nc1cccc(Cl)c1	-131	?	0	0	0
COc1ccc(S(=O)(=O)Nc2ccccc2C(=O)N2CCOCC2)cc1C	0	0	0	0	?
COc1cc(NC(=O)c2cc(S(=O)(=O)N3CCCCC3)ccc2N2CCOCC2)cc(OC)c1OC	0	0	0	0	0
CN(C)c1ccc(NC(=O)Cn2cc(S(=O)(=O)Cc3ccccc3Cl)c3ccccc32)cc1	-	8.2µM	?	-	-
O=C(Nc1ccc(F)cc1)Nc1nnc(-c2ccncc2)s1	0	21µM	?	0	0
CCOc1ccccc1NC(=O)c1cccc(S(=O)(=O)N(Cc2ccccc2)c2ccccc2OC)c1	0	16µM	21µM	0	0
O=C(O)CSc1nnc(-c2ccncc2)n1-c1ccc(Cl)cc1	0	0	0	0	0
COCCCNc1ncnc2c1cnn2-c1ccc(F)cc1	-	5.8µM	5.2µM	-	-
Cc1ccccc1CN(C)C(C)C(=O)NCc1ccccc1 (configuration not stated)	0	?	0	0	0
O=C(CC12CC3CC(CC(C3)C1)C2)NCC(c1ccc(F)cc1)N1CCOCC1 (configuration not stated)	0	?	25.9µM	0	0
CC(=O)c1cc2c(cc1NC(=O)C1CN(C(C)=O)c3ccccc3O1)OCO2 (configuration not stated)	0	21µM	15µM	0	0
COc1ccc(-c2ccc(CCC(=O)O)n2CC(C)C)cc1	0	21µM	?	?	?
O=C(CCn1c(=O)sc2ccccc21)NCCN1CCOCC1	0	0	0	0	0
CCOC(=O)C1CCN(C(=O)c2ccc3c(c2)N=C(CC)c2cc(C)ccc2S3)CC1	-	?	15µM	-	-
CC1(C(=O)NS(=O)(=O)c2ccccc2Cl)CCN1C(=O)Cc1cc(F)ccc1F (configuration not stated)	0	0	0	?	0
COc1cc2c(cc1OC)C(C)N(C(=O)c1sccc1C)CC2 (configuration not stated)	?	0	?	0	0
CCC(C)[C@@H](CN(N=O)[C@@H](Cc1ccccc1)CN(C)N=O)N(CCc1ccccc1)N=O (some centres not stated)	0	21µM	16µM	0	0
O=C(CCS(=O)(=O)c1ccccc1)N(Cc1cccnc1)c1nc2ccc(Cl)cc2s1	-	13µM	5.8µM	-	-
CN(C)c1ccnc(Nc2ccc(O)cc2)c1C#N	0	0	0	0	0
Cc1cc(NC2=CC(=O)C(=O)c3ccccc32)no1	-101	12µM	6.5µM	?	?
SMILES	IL-1B inflam inh	DT40 TDP1 no CPT	DT40 TDP1 CPT	HT1080 IDH1KD tx	HT1080NT lethal
COc1cc2c(cc1OC)C(=O)CCC2	0	16.4µM	14.6µM	0	0
O=C(NC1CC1)c1ccc(Cn2c(SCc3cccc(F)c3)nc3cccnc32)cc1	-	8.2µM	?	-	-
COc1cc2oc3ccccc3c2cc1N(CC(=O)N1CCCCC1)S(=O)(=O)c1ccc(C)cc1	0	23µM	?	0	0
COc1ccc(-c2[nH]ncc2CNC(C)c2ccccc2Cl)cc1F (configuration not stated)	0	23µM	16µM	0	0
CC(CN1CCc2nnc(CNC(=O)c3cccc(F)c3)n2CC1)c1ccccc1 (configuration not stated)	-	?	0[9.04 µM]	-	-
O=C(NCc1ccccc1)c1cc(C2COCCN2C(=O)C/C=C/c2ccccc2)on1 (configuration not stated)	0	?	?	0	0
CCOc1ccc2oc(C(=O)N3CCN(c4ccccc4OCC)CC3)c(C)c2c1	0	?	?	0	0
COc1cccc(CSc2nc3cc4c(cc3cc2C)OCCO4)c1	0	29.1µM	?	0	0
Cc1ccc(NCc2cccn2-c2nnc(N3CCC(C(=O)NCc4ccccc4C)CC3)s2)cc1	-	16µM	?	-	-
Cc1ccc(NC(=O)C2CCN(S(=O)(=O)c3ccc4[nH]c5c(c4c3)CCCCC5)CC2)cc1	-	15µM	13µM	-	-
Cc1c2cnn(CC(=O)NCc3ccc(F)cc3)c(=O)c2c(C)n1Cc1ccccc1F	-	16.4µM	?	-	-
CN(Cc1ccccc1F)C(=O)c1ccc2c(=O)n3c(nc2c1)CCC3	0	0	0	0	0
C=CCOc1cccc(NC(=O)c2ccccc2SC)c1	0	?	?	0	0
Cc1cc(-c2nnc(SCC(=O)Nc3ccc(C)c(C)c3)n2N)n[nH]1	0	0	0	0	0
CC[C@H](C)[C@@H](CN[C@H](CCCCNC)CNC)NCC1CCCC1	0	0	0	0	0
COc1cccc(-c2ccc(NC(=O)C3CCCN(Cc4cnn(C(C)C)c4)C3)cc2)c1 (configuration not stated)	-78.7	?	23.1µM	?	18.4µM
CC(C)(C)NC(=O)CN(Cc1ccccc1)S(=O)(=O)c1ccccc1	-74	0	0	0	0
Cc1ccc(C(=O)c2c3ccccc3[n+]([O-])n2CCC(=O)O)cc1	0	0	0	0	0
CC(=O)NC(CC(=O)NCCOc1ccccc1F)c1ccccc1 (configuration not stated)	0	0	0	0	0
Oc1c(N=NC(=S)Nc2ccccc2F)c2ccccc2n1Cc1ccccc1Cl	?	5.8µM	6.5µM	0	13µM
CCOc1cc(/C=N\NC(=O)c2ccc(NC(=O)CC)cc2)ccc1OC(=O)c1ccccc1	0	?	18µM	0	0
O=C(N/N=C/c1cc([N+](=O)[O-])ccc1O)c1ccncc1	0	?	?	0	?
Cc1ccc(-c2cc3c(nn2)-c2ccccc2C3=O)cc1	0	23µM	16µM	?	?
COc1ccc(C(=O)Nc2ccc(C)c(S(=O)(=O)N3CCOCC3)c2)cc1S(=O)(=O)N1CCCC1	0	?	21µM	0	0
CCOc1c2ccc(C(=O)NCC34CC5CC(CC(C5)C3)C4)cc2nn1CC	?	16.4µM	29.1µM	0	0
SMILES	IL-1B inflam inh	DT40 TDP1 no CPT	DT40 TDP1 CPT	HT1080 IDH1KD tx	HT1080NT lethal
COc1ccc2c(c1)CCc1cc(C(=O)N3CCN(c4ccc(N5CCOCC5)nn4)CC3)sc1-2	0	?	21µM	0	0
CC1=NN(C(=O)c2ccc(Br)cc2)C(O)(C(F)(F)OC(F)(F)F)C1 (configuration not stated)	-54.8	?	?	0	0
CCOCCCNC(=O)Cn1cnc2c(cnn2-c2ccc(C)c(C)c2)c1=O	0	?	?	0	0
COc1ccc(-c2c(C#N)c(N)nc3c2CCCCCC3)cc1OC	0	0	0	0	0
Cc1ccc(NC(=O)Nc2cccs2)cc1	0	25.9µM	16.4µM	0	0
COc1cc2oc3ccccc3c2cc1N(CC(=O)N(C)C)S(=O)(=O)c1ccccc1	0	?	0	0	0
NC(=O)C1CCCN(Cc2c(C(=O)N3CCc4ccccc4C3)nc3ccc(Cl)cn23)C1 (configuration not stated)	0	0	0	0	0
CCOCCCNC(=O)c1cn(CC)c2ccc(S(=O)(=O)N3CCC(C)CC3)cc2c1=O	0	0	0	0	0
